High-throughput results (PubChem)
A selection: hits, their analogues and other compounds. The true share with any hit is near 3.5%.
TEAD-YAP block – TEAD-YAP interaction inhibition. HEK-TIYL cells, TEAD-Gal4/YAP UAS-luciferase luminescence. inhibition, % at 9.12 µM. 640,000 tested, 1.4% active; in the data active means inhibition above about 32%;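 further: 0% = median of test compound wells and 100% = reference inhibitor wells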
FBW7 activator – human FBW7 E3 ligase activation, primary screen; Q969H0; AlphaScreen FBW7–phospho-cyclin E peptide binding, activator screen; normalized activity (activation), % at 26.1 µM; 650,000 tested, 0.13% active; AID 1259310; in the data active means normalized activity above about 1.9%;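 further: purified mutant Fbw7 with reduced substrate affinity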
MITF inh – inhibitors of human MITF; AlphaScreen MITF homodimerization, bead proximity signal; 650,000 tested, 0.91% active; O75030; inhibition, % at 2.6 µM; in the data active means inhibition above about 50%;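 further: 0% = vehicle wells with protein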
Target sequence (O75030 whole entry, looked up): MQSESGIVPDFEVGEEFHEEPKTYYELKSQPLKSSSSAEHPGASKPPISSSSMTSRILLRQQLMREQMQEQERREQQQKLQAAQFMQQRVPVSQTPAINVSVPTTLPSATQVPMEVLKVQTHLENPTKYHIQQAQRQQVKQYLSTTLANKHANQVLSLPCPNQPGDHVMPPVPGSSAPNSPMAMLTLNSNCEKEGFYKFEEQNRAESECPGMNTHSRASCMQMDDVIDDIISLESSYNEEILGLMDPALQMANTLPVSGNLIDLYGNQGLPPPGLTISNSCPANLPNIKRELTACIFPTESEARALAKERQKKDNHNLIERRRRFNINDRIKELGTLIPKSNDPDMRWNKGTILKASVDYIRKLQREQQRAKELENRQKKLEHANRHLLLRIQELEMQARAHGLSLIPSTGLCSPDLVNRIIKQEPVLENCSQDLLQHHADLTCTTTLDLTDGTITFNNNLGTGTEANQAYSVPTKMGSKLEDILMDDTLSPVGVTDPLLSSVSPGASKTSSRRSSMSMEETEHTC
GPR151 ag – activators of human GPR151 | PathHunter beta-arrestin GPR151 cells, luminescence | activation, % at 11.2 µM | Q8TDV0 | 650,000 tested, 1% active; in the data active means activation above about 4.9%;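 further: 0% = median of compound wells and 100% = cells with positive control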
MITF confirm – confirmation of human MITF inhibitors | inhibition, % at 2.6 µM | 4,700 tested, 16% active | AlphaScreen MITF homodimerization, biotin/His-MITF beads | AID 1259372 | shares compounds with MITF inh;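 active means inhibition above a cutoff derived from the DMSO control wells, cut at about 28% in these data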;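 further: 0% = MITF dimer wells with DMSO only; inhibitors lower the bead chemiluminescence by keeping MITF from dimerizing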
AS interf DR – optically interferes with AlphaScreen signal in dose response | shares compounds with MITF inh | AlphaScreen optical interference counterscreen, cell-free | IC50, µM | 480 tested, 6% active | AID 1259373; call rule not given here
AlphaScreen intf2 – optically interferes with AlphaScreen signal; shares compounds with MITF inh; LysRS AlphaScreen counterscreen, signal interference, triplicate; inhibition, % at 2.6 µM; 4,700 tested, 7.6% active; AID 1259376;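 active means inhibition above a cutoff derived from the DMSO control wells, cut at about 30% in these data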
Active calls of the source: *; . = no result shown; ! = not confirmed by another sample.

SMILES	TEAD-YAP block	FBW7 activator	MITF inh	GPR151 ag	MITF confirm	AlphaScreen intf2	others
c1ccc(-n2cnc3c(NCCN4CCOCC4)nc(NCCN4CCOCC4)nc32)cc1	6	0	7	-1	.	.
Cc1ncn(-c2ccc(Nc3nccc(-c4cc(C#N)cc(N5CCCC5)c4)n3)cc2)n1	-6	0	2	-1	.	.
CCOC(=O)N1CCc2c(sc(NCc3cccc(OC)c3)c2C(=O)Nc2ccc(OCC)cc2)C1	-6	0	-1	1	.	.
CC(C)NC(=S)N1CCC(C(=O)NC(c2ccc(F)cc2)c2ccccn2)CC1 (configuration not stated)	-1	0	-2	-1	.	.
COc1cc(OC)c(OC)cc1CN1CCN(CC2CC=CCC2)CC1 (configuration not stated)	2	0	51*	0	-2	0
CN1CCN(CCOc2ccc(C(=O)c3ccccc3)cc2)CC1	-17	1	81*	3	3	0
CC1(C)C2CC=C(COCC(O)CN3CCN(Cc4ccc5c(c4)OCO5)CC3)C1C2 (configuration not stated)	4	0	70*	3	2	2
O=C(Nc1ccc(Oc2ccccc2)cc1)c1cnc(-c2cccs2)s1	-3	0	53*	1	23	-4
O=C(c1cnn2c(-c3ccccc3)cc(-c3ccccc3)nc12)n1ccnc1	8	0	6	1	.	.
O=C(NC1CCN(Cc2ccccc2)CC1)c1cnc(Br)s1	2	0	16	-1	.	.
O=C(c1ccc(F)cc1)N1CCN(Cc2ccccc2[N+](=O)[O-])CC1	5	0	55*	3	-14	-5
O=C(O)CC1S/C(=N/N=C2\CSC(=O)N2)NC1=O (configuration not stated)	9	0	92*	0	84*	100*
Cc1ccnc(NC(=O)CCC(=O)N(CC(=O)NCCc2ccccc2)C2CCCC2)c1	-10	0	-2	3	.	.
COc1ccc(CCNC(C)CC(=O)Nc2ccccc2)cc1 (configuration not stated)	2	0	56*	0	12	11
O=C(/C=C/c1ccco1)NC(=S)Nc1cccc(C(=O)O)c1	-27	-1	69*	-1	62*	10	AS interf DR=>6.5
O=C(NC1CCS(=O)(=O)C1)c1ccccc1Br (configuration not stated)	-5	0	51*	1	10	-6
Cc1cc(OCCOCCN2CCNCC2)cc(C)c1Cl	-5	0	64*	0	4	8
COCCNCCOc1ccccc1OC	5	0	12	0	.	.
c1ccc(-c2ccc(SCc3cccnc3)nn2)nc1	-29	-2	85*	-3	99*	100*
O=C(C1CCN(Cc2ccc(F)cc2)CC1)N1CCN(c2ccccc2)CC1	0	0	52*	1	1	15
COc1cccc(CN2CCCC(C(=O)N3CCc4ccccc4C3)C2)c1 (configuration not stated)	13	0	60*	1	8	14
COc1ccccc1COCC(O)CNCCCN(C)C (configuration not stated)	5	0	56*	0	-9	-6
CNC(=O)OCc1ccc(-c2ccc(C)cc2)o1	-26	-1	1	0	.	.
O=C(Cn1nnc(-c2c[nH]c3ccccc23)n1)NCc1ccc(F)cc1	-1	0	-4	-1	.	.
CCc1ccc(CNc2ccc(N3CCOCC3)c(C(=O)O)c2)cc1	-4	0	52*	0	0	15
SMILES	TEAD-YAP block	FBW7 activator	MITF inh	GPR151 ag	MITF confirm	AlphaScreen intf2	others
O=C(NC1CCCCC1)c1ccc(F)cc1Cl	-4	0	6	0	.	.
CCC(C)c1ccccc1OCCOCCN1CCCC1 (configuration not stated)	2	0	12	0	.	.
O=C1CC(N2CCN(c3ccc(Cl)cc3)CC2)C(=O)N1CCc1ccccc1 (configuration not stated)	-8	0	53*	1	-4	-2
CCOC(=O)C1(CCc2ccccc2)CCN(C(=O)CCn2cnnn2)CC1	-23	0	61*	2	-1	8
C=CCc1ccccc1OCCCNCCOC	2	0	59*	3	1	12
COc1ccc(N2C(=O)/C(=C/c3ccc(OCC(=O)O)cc3)NC2=S)cc1	1	0	0	0	.	.
COc1ccc(NC(=O)CSc2nc3ccc(Nc4nc(Nc5ccccc5)nc(N5CCCC5)n4)cc3s2)cc1	-1	0	22	1	.	.
CCc1ccccc1NC(=O)CN(C)C(=O)CN(C)Cc1ccccc1OC	-6	0	81*	0	16	15
CCN1CCN(CC(O)COC(c2ccccc2)c2ccccc2C)CC1 (configuration not stated)	1	0	88*	0	10	15
COc1ccc(-c2cc(C(=O)O)c3ccccc3n2)cc1	-7	0	21	1	.	.
O=C(CCc1ccccc1)Nc1ccnn1C1CCN(C(=O)C2CCOC2)CC1 (configuration not stated)	5	0	3	0	.	.
O=C(COc1ccccc1Br)NC1CCCCC1	-62	0	-9	1	.	.
N=C1/C(=C/c2cn(Cc3ccc4c(c3)OCO4)c3ccccc23)C(=O)N=C2SC=CN12	12	0	7	2	.	.
CCOc1cccc(OCCN2CC(C)OC(C)C2)c1 (configuration not stated)	-6	0	53*	0	12	12
OC(CNCCCn1ccnc1)COC(c1ccccc1)c1ccccc1 (configuration not stated)	11	0	38	0	.	.
Cn1c(SC2CCOC2=O)nc2sc3c(c2c1=O)CCC3 (configuration not stated)	7	0	14	0	.	.
COc1ccc(/C=N/NC(=O)c2cc([N+](=O)[O-])cc([N+](=O)[O-])c2)c(C(=O)O)c1OC	7	0	-2	-1	.	.
O=C(Nc1ccccc1)c1cccc(S(=O)(=O)Nc2ccccc2Cl)c1	6	1	18	1	.	.
CCc1ccc(CN2CCN(C3CCCCCC3)CC2)cc1	-13	0	79*	-1	2	-2
O=C(NCc1ccc2c(c1)OCO2)C1CCN(Cc2nc3ccccc3[nH]2)CC1	-7	0	63*	0	7	10
O=C(Nc1ccc(N2CCOCC2)cc1)c1cccc(Nc2ccncn2)n1	3	0	58*	0	81*	2	AS interf DR=>7.6
Ic1ccc(-c2ncc3ccccn23)cc1	-56	0	11	0	.	.
O=S(=O)(O)c1ccc(N/N=C/C2=C(N3CCOCC3)C(=C\c3ccccc3)/CC2)cc1	0	0	-5	-1	.	.
COC(=O)c1cc(S(=O)(=O)NCCCN(C)Cc2ccccc2)c[nH]1	3	1	56*	0	13	5
NC(=O)c1cc(NC(=O)COC(=O)COc2cccc(C(F)(F)F)c2)cc(C(N)=O)c1	1	0	53*	1	48*	3	AS interf DR=>6.5
COc1oc(-c2ccc(F)cc2)nc1C(F)(F)F	-1	0	54*	-2	9	14
CCOC(=O)N1CCN(Cc2ccc3c(c2)CN(C(=O)C2CNC(=O)C2)CCO3)CC1 (configuration not stated)	1	0	61*	2	17	14
O=C(NCC1CCCCC1)c1cn(C2CC2)cc(C(=O)N2CCc3ccccc3C2)c1=O	11	0	9	-1	.	.
CNC(=O)C(Sc1nnc(Nc2ccc(OC)cc2)s1)C(C)=O (configuration not stated)	-24	0	8	4	.	.
CC1CCCC(N2CCN(Cc3ccc(Cl)cc3)CC2)C1 (configuration not stated)	10	0	73*	0	-8	-2
